Data: PubChem BioAssay (NCI)
About 83,000 compounds went through this panel and 20% of them were active in at least one assay; those are over-represented in the sample as a whole.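 Step 1: grow cells in 96-well plates. Step 2: add test compound at a single concentration. Step 3: incubate 48 h. Step 4: record percent growth.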 Unmarked numbers belong to inactive results. Calls of active or inactive are those of the source. The calls were made as follows: active = growth percent below 10; inactive = the rest.

Columns and labels:
Assay in all cases: NCI-60 one-dose screen, 48 h (100 = growth as untreated, 0 = no growth, -100 = all killed)
Conditions in all cases: 10 µM unless noted
DU-145 prostate = tested on: DU-145 prostate
K-562 leukemia = tested on: K-562 leukemia
MALME-3M melanoma = tested on: MALME-3M melanoma
MDA-MB-231 breast = tested on: MDA-MB-231 breast
RXF 393 renal = tested on: RXF 393 renal
SF-268 CNS = tested on: SF-268 CNS
SF-295 CNS = tested on: SF-295 CNS
SF-539 CNS = tested on: SF-539 CNS
UACC-257 melanoma = tested on: UACC-257 melanoma
M14 melanoma = tested on: M14 melanoma
HCT-15 colon = tested on: HCT-15 colon
HT29 colon = tested on: HT29 colon
SNB-75 CNS = tested on: SNB-75 CNS
SNB-19 CNS = tested on: SNB-19 CNS
U251 CNS = tested on: U251 CNS
PC-3 prostate = tested on: PC-3 prostate
SK-MEL-5 melanoma = tested on: SK-MEL-5 melanoma
UACC-62 melanoma = tested on: UACC-62 melanoma
LOX IMVI melanoma = tested on: LOX IMVI melanoma
SK-MEL-28 melanoma = tested on: SK-MEL-28 melanoma

SMILES | growth (DU-145 prostate) | growth (K-562 leukemia) | growth (MALME-3M melanoma) | growth (MDA-MB-231 breast) | growth (RXF 393 renal) | growth (SF-268 CNS) [%] | growth (SF-295 CNS) | growth (SF-539 CNS) | growth (UACC-257 melanoma) | growth (M14 melanoma) | growth (HCT-15 colon) | growth (HT29 colon) | growth (SNB-75 CNS) | growth (SNB-19 CNS) [%] | growth (U251 CNS) | growth (PC-3 prostate) | growth (SK-MEL-5 melanoma) | growth (UACC-62 melanoma) | growth (LOX IMVI melanoma) | growth (SK-MEL-28 melanoma) [%]
CCCCNC(=O)CC1=C(C)/C(=C/c2[nH]c(-c3ccc[nH]3)cc2OC)N=C1C | 34.6% | 1.68% (active) | 34% | 13.5% | 59.4% | 27 | 14.6% | 27.8% | 5.48% (active) | -43.1% (active) | 2.62% (active) | 9.63% (active) | 65.3% | 67.1 | 28.7% | 6.07% (active) | 1.34% (active) | -28.9% (active) | -36.9% (active) | 31
CCOC(=O)c1nn(-c2ccc(S(N)(=O)=O)cc2)c2nc(C)cc(=O)n12 | 108% | 102% | 106% | 102% | 104% | 103 | 103% | 97.8% | 112% | 104% | 108% | 109% | 94.8% | 98.8 | 99% | 101% | 106% | 99.6% | 96.2% | 119
CCOC(=O)C1=C(c2ccccc2)N=C2SC=C(c3ccc(Cl)cc3)N2C1c1ccc(Cl)cc1 (stereo not given) | 87.7% | 73.8% | 87.2% | 74.2% | 72% | 78.8 | 88.9% | 92.8% | 64.9% | 82.8% | 77.6% | 83% | 84.7% | 82.8 | 80.9% | 41.3% | 54.7% | 66.4% | 88.3% | 95.8
OB1OCc2cc(/C=C/c3cccc(C(F)(F)F)c3)ccc21 | -6.62% (active) | 11.4% | 9.86% (active) | -33.9% (active) | -40.3% (active) | 10.6 | 7.3% (active) | -58.9% (active) | 37.1% | -7.54% (active) | 17.8% | 25.9% | -19.3% (active) | 20.8 | 0.414% (active) | 23.6% | -14.1% (active) | 19.9% | -72.5% (active) | 45.5
COc1cc(-c2nc3sccn3c2-c2ccnc(NCCNS(=O)(=O)c3ccccc3)n2)ccc1F | 61.4% | 28.3% | 49.2% | 48.8% | 21.5% | 48.6 | 66.4% | 83.8% | 62.4% | 38.6% | 52.1% | 24.6% | 59.4% | 67.6 | 61% | 30.9% | 19% | 25.8% | 41.4% | 63.7
Cc1ccc2c(c1)=C/C(=C\c1cc(-c3ccccc3)oc1O)C(=O)N=2 | 104% | 91.7% | 110% | 116% | 106% | 91.6 | 93.1% | 101% | 109% | 90.6% | 97.6% | 108% | 93.5% | 107 | 109% | 96.3% | 105% | 101% | 94.4% | 104
CCCc1c(OC(=O)c2ccccc2)nc2[nH]c(=O)sc2c1C | 106% | 112% | 95.1% | 104% | 101% | 97.1 | 102% | 99% | 98.5% | 99.4% | 98.3% | 104% | 88.9% | 96 | 97.7% | 97.2% | 98% | 88.8% | 98.3% | 104
CCOC(=O)c1c2c(n3cccc(F)c13)C(=O)c1ncccc1C2=O | 3.34% (active) | 9.2% (active) | 25.6% | 38.2% | 1.36% (active) | 20.9 | 3.24% (active) | -9.12% (active) | 12.7% | -33.1% (active) | 12.7% | 8.73% (active) | 28.7% | 11.3 | -35.5% (active) | 13.7% | -23% (active) | -33.4% (active) | -20.9% (active) | 37.4
COc1ccccc1NC(=O)N=Nc1c(O)[nH]c2ccccc12 | 102% | 91.2% | 95.8% | 82.7% | 100% | 99.1 | 94.1% | 98.3% | 89% | 95.1% | 94.4% | 105% | 82.7% | 89.7 | 97.3% | 89.7% | 94.1% | 79.2% | 98.2% | 104
O=C(CN1CCOCC1)Nc1nc(-c2cc3ccccc3oc2=O)cs1 | 106% | 96.3% | 102% | 93.6% | 109% | 90.1 | 101% | 97.6% | 106% | 101% | 104% | 103% | 82.2% | 101 | 98.7% | 97.5% | 99.2% | 92.5% | 95.6% | 104
Cn1cc(-c2csc(-c3cn(C(=O)OC(C)(C)C)c4ccc(Br)cc34)n2)c2ccnc(Cl)c21 | 68.3% | 86.9% | 36.6% | 61.2% | 78.3% | 82.4 | 89.9% | 55.5% | 70.3% | 88.2% | 24.2% | 88.5% | 2.34% (active) | 44 | 45.3% | 44.2% | 95% | 96.1% | 89.1% | 94.7
O=C(Nc1ccc(Oc2cccc(Cl)c2)c(Cl)c1)c1cccnc1 | 16.1% | 11.1% | 50.1% | 59% | -0.145% (active) | 53.4 | 41.4% | -8.37% (active) | 64.2% | 21.8% | 36.8% | 8.57% (active) | -23.2% (active) | 41.3 | 23.9% | 14.9% | 14.5% | 37.6% | 51.7% | 63.8
COc1cc2ncnc(Nc3ccc(F)c(Cl)c3)c2cc1OCC(=O)N1CCN(c2ccccc2)CC1 | 62.9% | 85.2% | 96.3% | 90.5% | 81.2% | 82.6 | 93.4% | 104% | 107% | 99.4% | 90.7% | 90.4% | 83.7% | 85.9 | 98.9% | 90.6% | 95% | 92.8% | 93.7% | 113
CC(C)=CCCC(C)c1ccc(C)c2c1OCN(CCCCCO)C2 (stereo not given) | 109% | 31.1% | 93.6% | 93.4% | 90.1% | 97.5 | 110% | 84.5% | 78.4% | 84.2% | 94% | 27.2% | 85.6% | 88.8 | 83.8% | 66.6% | 91.7% | 82.8% | 77.6% | 115
O=S(=O)(Nc1ccc(F)cc1F)c1ccc(-c2cnc(C3CC3)o2)cc1 | 40.7% | 18.2% | 34.8% | 53% | -1.92% (active) | 44.6 | 30.7% | 1.19% (active) | 64% | 4.25% (active) | 23.7% | 14% | -13.1% (active) | 46.5 | 26.6% | 42.5% | 6.16% (active) | 27.4% | 41.5% | 63.5
